Shown are actives, neighbours in structure and some others; about 2.8% of the full set was active somewhere.
TSG101-PTAP inh = qHTS Validation Assay for Inhibitors of HIV-1 Budding by Blocking the Interaction of PTAP/TSG101: Sytravon Library Screen; AID 1347069, 2019; Tumor susceptibility gene 101 protein (Homo sapiens), Q99816; Fluorescence polarization, FITC-PTAP peptide/Tsg101, 20 min; Potency, µM (highest dose often 115 µM), most hits filed as inhibitors; 44,000 tested, under 10 active
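Read-out is FITC fluorescence polarization. Compounds were added to Tsg101 binding domain (10 uM final), then FITC-PTAP peptide (50 nM final), 20 min at r.t. Total S+P intensity flags fluorescent compounds.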
GALC G270D act = A Novel Cell-Based Assay to Identify Small Molecules for B -Galactocerebrosidase; P54803; 145M-Twi-hGALC-G270D cells (Twitcher mouse brain line with human GALC G270D), HMU-beta-Gal fluorescence, 48 h; Potency, µM (doses to about 57.5 µM), actives largely listed as activators; 45,000 tested, 0.1% active; AID 1159614, 2016; note: nearly all actives have a fitted effect of over 65% in size
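Mutant human GALC (G270D), stably expressed in a Twitcher mouse brain cell line lacking endogenous GALC, is measured in live-treated cells via 6-hexadecanoylamino-4-methylumbelliferyl-β-galactoside hydrolysis (0.1 mM final, pH 5.2) with fluorescent detection.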
B2AR arrestin ag = qHTS assay of beta-arrestin-biased ligands of beta2-adrenergic receptor: NCGC Sytravon Library Screen; 44,000 tested, under 10 active; HTLA Tango cells, beta-arrestin recruitment, luciferase luminescence, 18 h; Potency, µM (series often up to 46.1 µM), actives largely listed as activators
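Tango cells (recombinant beta2-AR, beta-arrestin, tTA-driven luciferase), 1500/well in DMEM 1% FBS, treated 18 h at 37 °C with compounds up to 46 µM; luciferin mix added, luminescence read after 15 min; %activity curves fitted and curve-classed.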
GALK inh = qHTS Assay for Inhibitors of Human Galactokinase (GALK): NCGC Sytravon Library Screen | P51570 | recombinant GALK, Kinase-Glo ATP luminescence, 1 h | Potency, µM (titrated, usually from 57.5 µM), hits mostly inhibitors | 44,000 tested, under 10 active | AID 1347072, 2019
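Human GALK (5 nM) was incubated with 35 uM ATP and 100 uM galactose in 20 mM HEPES pH 8.0 with MgCl2, NaCl, DTT and BSA for 1 h at room temperature. Remaining ATP was measured by Kinase-Glo Plus luminescence.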
FH mod = Identification of activators of human fumarate hydratase by quantitative high-throughput screening; FH coupled MDH/diaphorase resazurin fluorescence, 15 min; Potency, µM (top dose mostly 79.9 µM), most hits filed as inhibitors; 54,000 tested, 0.22% active; AID 1347055, 2019; note: the screen sought activators but most active calls are inhibition curves; nearly all actives have a fitted effect of over 45% in size
GPR32 ag = qHTS for Agonists of Human Resolvin D1 Receptor DRV1 | Probable G-protein coupled receptor 32 (Homo sapiens), O75388 | CHO-K1 GPR32 beta-arrestin PathHunter luminescence, 90 min; zero percent set by DMSO-only wells | activation, % at 76.9 µM | 48,000 tested, 2.5% active | AID 1346428, 2018;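 active = activation of at least 60% and not above a set upper limit, about 1 call in 100 departs from these limits; inconclusive = activation of 40% to 60%, or above that upper limit; inactive = activation under 40%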
Target sequence (O75388 whole entry, looked up): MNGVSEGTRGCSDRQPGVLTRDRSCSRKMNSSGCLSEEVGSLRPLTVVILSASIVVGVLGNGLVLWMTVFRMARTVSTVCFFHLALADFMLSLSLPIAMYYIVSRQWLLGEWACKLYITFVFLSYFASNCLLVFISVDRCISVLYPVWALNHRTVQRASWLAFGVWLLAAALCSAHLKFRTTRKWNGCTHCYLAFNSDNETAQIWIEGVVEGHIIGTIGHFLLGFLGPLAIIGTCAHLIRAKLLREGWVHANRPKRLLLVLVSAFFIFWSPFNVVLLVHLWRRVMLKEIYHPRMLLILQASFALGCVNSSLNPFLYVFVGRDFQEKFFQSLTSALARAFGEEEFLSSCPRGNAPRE
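PathHunter beta-arrestin recruitment in CHO-K1 cells stably expressing ProLink-tagged GPR32. Cells were exposed to compound for 90 min at 37 C, then chemiluminescence was read after 1 h detection at ambient temperature; DMSO served as basal control.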
Of the large screens only hits and unclear results are named; the others gave an inactive call. Unless noted, calls come from the whole dose curve; as a rule, active = well fitted curve in the direction sought with a large enough effect; inconclusive = small, poorly fitted or top-dose-only effect, or another doubt; inactive = no such curve, though single readings can be large; an effect the other way counts as inactive or inconclusive.

Cc1ccc(CNC(=O)Cc2csc3ccccc23)cc1	GPR32 ag 85
O=C1CCSc2ccc(S(=O)(=O)Nc3cccc(C(F)(F)F)c3)cc2N1	GPR32 ag 109
CSc1ccc(CCNC(=O)Cn2ncc3c(=O)oc4ccc(C)cc4c32)cc1	none
Cc1cccc(NC(=O)COC(=O)CCCC2=NS(=O)(=O)c3ccccc3N2)c1	none
O=C(c1ccc(CSc2nc3ccncc3n2Cc2cccc(F)c2)cc1)N1CCCCC1	none
Cc1ccc(Cn2c(C)c(CNCC(C)c3ccccc3)c(C(=O)O)c2C)cc1 (centres undefined)	GPR32 ag 75
CCOc1cc(CNC2CCCC2)cc(Cl)c1OCc1ccc(Cl)cc1	none (no result: TSG101-PTAP inh, GALC G270D act, B2AR arrestin ag, GALK inh, GPR32 ag)
COc1ccc(OC)c(NC(=O)Cn2cnc3ccc(S(=O)(=O)N4CCC(C)CC4)cc3c2=O)c1	none
O=C1c2[nH]nc(-c3ccc(F)cc3)c2C(c2ccccc2F)N1c1ccccc1 (centres undefined)	GPR32 ag 108
CCC1=C(C)C(=O)C(C)CC12C(=O)CCC2C(=O)O (centres undefined)	none (no result: TSG101-PTAP inh, GALC G270D act, B2AR arrestin ag, GALK inh, GPR32 ag)
COC(=O)C1=C2Nc3ccccc3C23CCN2CCCC(C(C)O)(C1)C23 (centres undefined)	none (no result: TSG101-PTAP inh, GALC G270D act, B2AR arrestin ag, GALK inh, GPR32 ag)
CCN(CC)c1cc(C)c2cc(NC(=O)c3ccc(F)cc3Cl)ccc2n1	none
Oc1c(Cl)cc(Cl)cc1Sc1cc(Cl)cc(Cl)c1O	GPR32 ag 80 (no result: TSG101-PTAP inh, B2AR arrestin ag, GALK inh)
O=C(Cn1c(=O)oc2cc(S(=O)(=O)NCc3ccccc3)ccc21)NCc1ccc(F)cc1	GPR32 ag 111
O=C(CSc1nc2cc3ccccc3cc2[nH]1)Nc1ccc(F)cc1	GPR32 ag 65
COc1ccc(C(=O)N2CCC(C(=O)Nc3ccccc3Cl)CC2)cc1	none
C=CCc1ccccc1OCCSc1nc(-c2cccs2)nc2cc(=O)[nH]n12	GPR32 ag 86 (no result: GALC G270D act, FH mod)
Cc1oc(-c2ccccc2)nc1CNC(=O)Nc1ccccc1	GPR32 ag inconclusive
COc1ccc(Nc2c(-c3ccc(Cl)cc3)nc3cnccn23)cc1OC	GALK inh inconclusive, GPR32 ag 97
Cc1c(C(=O)N(C)c2cccc(C(F)(F)F)c2)sc2nc3n(c(=O)c12)CCCCC3	TSG101-PTAP inh 45µM, FH mod inconclusive
COc1ccc(CCn2c(=O)c3ccccc3n(CC(=O)Nc3cccc(C)c3)c2=O)cc1OC	none
Cc1cccc(NC(=O)Cn2c(=O)oc3cc(S(=O)(=O)NCc4ccccc4)ccc32)c1	GPR32 ag 65
Cc1ccc(S(=O)(=O)NCCc2csc(-c3ccc(Cl)cc3)n2)cc1	FH mod inconclusive, GPR32 ag inconclusive
Cc1oc(-c2ccccc2)nc1CNS(=O)(=O)c1ccc(Cl)cc1	GPR32 ag 115
Cc1ccc(C)c(S(=O)(=O)NCCc2csc(-c3ccc(Cl)cc3)n2)c1	FH mod inconclusive, GPR32 ag 74
CN(C)c1ccc(CNC(=O)C(Cc2ccccc2)NS(=O)(=O)c2ccc3c(c2)oc(=O)n3C)cc1 (centres undefined)	GPR32 ag 94
CCc1ccc(NC(=O)COC(=O)CCCC2=NS(=O)(=O)c3ccccc3N2)cc1	GPR32 ag 64
O=S(c1cc(Cl)cc(Cl)c1O)c1cc(Cl)cc(Cl)c1O	none (no result: TSG101-PTAP inh, B2AR arrestin ag, GALK inh)
CCOc1cccc(C2Nc3ccccc3-c3cc(C)nn32)c1O (centres undefined)	none
